# Test results: the supplement of paper PMC11732987, “Enantioselective OTUD7B fragment discovery through chemoproteomics screening and high-throughput optimisation” (Communications Chemistry, 2025)
# A number with no mark means an inactive call.
# Tests used:
# Assay in all cases: log2 ratio of Biotin-Ahx-Ub-VS probe labelling (fragment/DMSO); higher = less target engagement (more negative = stronger competition), active = hit call of the paper (q ≤ 0.05, log2 ratio ≤ -1)
# Settings in all cases: compound concentration: 200 uM; treatment time: 3 h
# USP42 = target: T1, USP42 (UniProt Q9H9J4)
# T1 sequence (whole entry): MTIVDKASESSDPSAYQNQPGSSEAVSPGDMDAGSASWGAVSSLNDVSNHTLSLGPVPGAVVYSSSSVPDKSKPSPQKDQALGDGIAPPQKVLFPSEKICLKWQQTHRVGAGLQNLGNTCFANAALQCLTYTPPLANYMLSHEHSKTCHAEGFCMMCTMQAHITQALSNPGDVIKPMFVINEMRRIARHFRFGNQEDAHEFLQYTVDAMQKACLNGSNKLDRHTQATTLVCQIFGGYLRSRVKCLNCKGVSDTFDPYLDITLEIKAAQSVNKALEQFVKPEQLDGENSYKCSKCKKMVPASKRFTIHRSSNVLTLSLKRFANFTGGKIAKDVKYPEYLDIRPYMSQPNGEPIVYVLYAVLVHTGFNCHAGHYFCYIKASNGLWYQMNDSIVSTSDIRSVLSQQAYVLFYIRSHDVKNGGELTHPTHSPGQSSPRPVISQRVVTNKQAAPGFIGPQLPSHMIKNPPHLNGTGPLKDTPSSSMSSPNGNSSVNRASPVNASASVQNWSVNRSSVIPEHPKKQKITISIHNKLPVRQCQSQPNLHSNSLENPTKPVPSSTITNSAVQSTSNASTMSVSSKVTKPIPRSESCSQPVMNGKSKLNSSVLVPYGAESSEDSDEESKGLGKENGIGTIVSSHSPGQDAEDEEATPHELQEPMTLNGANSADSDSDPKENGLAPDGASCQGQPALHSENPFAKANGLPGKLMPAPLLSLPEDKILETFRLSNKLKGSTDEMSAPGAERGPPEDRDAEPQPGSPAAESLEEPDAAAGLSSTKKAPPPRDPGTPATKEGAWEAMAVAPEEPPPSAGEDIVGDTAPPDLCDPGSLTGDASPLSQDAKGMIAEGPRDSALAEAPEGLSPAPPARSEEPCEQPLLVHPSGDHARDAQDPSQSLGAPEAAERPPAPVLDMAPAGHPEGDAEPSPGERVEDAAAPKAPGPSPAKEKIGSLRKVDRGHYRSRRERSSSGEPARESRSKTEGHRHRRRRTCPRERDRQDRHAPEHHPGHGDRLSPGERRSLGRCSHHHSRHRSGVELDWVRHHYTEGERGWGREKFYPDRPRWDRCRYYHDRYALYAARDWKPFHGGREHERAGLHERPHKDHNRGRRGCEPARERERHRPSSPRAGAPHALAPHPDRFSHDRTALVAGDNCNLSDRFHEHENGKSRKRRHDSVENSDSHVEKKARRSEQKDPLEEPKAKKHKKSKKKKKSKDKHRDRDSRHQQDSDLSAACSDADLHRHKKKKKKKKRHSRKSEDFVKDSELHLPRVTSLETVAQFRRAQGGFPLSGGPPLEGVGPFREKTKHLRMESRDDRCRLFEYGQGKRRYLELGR
# In short: (§1)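 Each value is an average log2 ratio of fragment to vehicle, tested by unpaired t-test. The underlying Spectronaut label-free quantities were global-median-normalised, and only proteins with ≥2 unique peptides were included. Triplicate HEK293T lysate samples (495 µg) were exposed to fragment at 200 µM or vehicle for 3 h, then to Biotin-Ahx-Ub-VS at 0.5 µM final for 1 h, before NeutrAvidin enrichment of labelled DUBs, LysC and trypsin digestion, and diaPASEF LC-MS/MS.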
# USP46 = USP46 (UniProt P62068)
# In short: as §1
# USP47 = target: T2, USP47 (UniProt Q96K76)
# T2 sequence (whole entry): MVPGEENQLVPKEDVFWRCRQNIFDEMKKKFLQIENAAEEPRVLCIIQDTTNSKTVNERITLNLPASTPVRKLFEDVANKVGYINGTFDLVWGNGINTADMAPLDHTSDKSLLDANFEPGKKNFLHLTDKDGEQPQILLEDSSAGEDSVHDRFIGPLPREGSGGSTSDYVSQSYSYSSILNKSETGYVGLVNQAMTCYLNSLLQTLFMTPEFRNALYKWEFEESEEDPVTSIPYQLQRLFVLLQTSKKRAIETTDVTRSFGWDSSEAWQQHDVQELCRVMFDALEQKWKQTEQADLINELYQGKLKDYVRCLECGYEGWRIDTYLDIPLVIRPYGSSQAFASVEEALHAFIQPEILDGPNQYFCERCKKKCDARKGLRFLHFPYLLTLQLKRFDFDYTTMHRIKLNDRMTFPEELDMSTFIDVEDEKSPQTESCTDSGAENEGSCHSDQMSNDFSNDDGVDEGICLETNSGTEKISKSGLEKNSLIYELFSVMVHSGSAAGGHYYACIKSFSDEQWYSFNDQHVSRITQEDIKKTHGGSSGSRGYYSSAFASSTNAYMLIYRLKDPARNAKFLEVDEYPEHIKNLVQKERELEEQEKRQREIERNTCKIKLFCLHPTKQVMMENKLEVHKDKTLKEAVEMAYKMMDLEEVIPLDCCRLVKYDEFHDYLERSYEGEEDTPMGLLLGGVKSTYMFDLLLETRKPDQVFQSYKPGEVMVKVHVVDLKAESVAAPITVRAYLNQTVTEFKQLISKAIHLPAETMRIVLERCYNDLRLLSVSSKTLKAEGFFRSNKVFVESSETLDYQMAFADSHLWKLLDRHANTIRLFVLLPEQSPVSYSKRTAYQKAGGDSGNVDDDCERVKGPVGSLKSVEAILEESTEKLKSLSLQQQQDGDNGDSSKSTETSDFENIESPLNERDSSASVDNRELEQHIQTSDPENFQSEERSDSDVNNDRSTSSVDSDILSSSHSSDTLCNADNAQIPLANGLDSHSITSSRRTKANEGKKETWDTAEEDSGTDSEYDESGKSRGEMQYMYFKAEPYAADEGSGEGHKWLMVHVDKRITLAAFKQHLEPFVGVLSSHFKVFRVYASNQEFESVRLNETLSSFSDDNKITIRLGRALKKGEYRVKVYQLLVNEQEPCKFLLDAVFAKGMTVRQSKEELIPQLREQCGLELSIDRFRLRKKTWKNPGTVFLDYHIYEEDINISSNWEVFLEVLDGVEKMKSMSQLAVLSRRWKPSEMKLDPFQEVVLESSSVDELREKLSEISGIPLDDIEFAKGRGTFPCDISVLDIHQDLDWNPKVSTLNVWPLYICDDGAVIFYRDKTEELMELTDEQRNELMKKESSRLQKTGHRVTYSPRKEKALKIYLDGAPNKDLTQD
# In short: as §1
# USP48 = target: T3, USP48 (UniProt Q86UV5)
# T3 sequence (whole entry): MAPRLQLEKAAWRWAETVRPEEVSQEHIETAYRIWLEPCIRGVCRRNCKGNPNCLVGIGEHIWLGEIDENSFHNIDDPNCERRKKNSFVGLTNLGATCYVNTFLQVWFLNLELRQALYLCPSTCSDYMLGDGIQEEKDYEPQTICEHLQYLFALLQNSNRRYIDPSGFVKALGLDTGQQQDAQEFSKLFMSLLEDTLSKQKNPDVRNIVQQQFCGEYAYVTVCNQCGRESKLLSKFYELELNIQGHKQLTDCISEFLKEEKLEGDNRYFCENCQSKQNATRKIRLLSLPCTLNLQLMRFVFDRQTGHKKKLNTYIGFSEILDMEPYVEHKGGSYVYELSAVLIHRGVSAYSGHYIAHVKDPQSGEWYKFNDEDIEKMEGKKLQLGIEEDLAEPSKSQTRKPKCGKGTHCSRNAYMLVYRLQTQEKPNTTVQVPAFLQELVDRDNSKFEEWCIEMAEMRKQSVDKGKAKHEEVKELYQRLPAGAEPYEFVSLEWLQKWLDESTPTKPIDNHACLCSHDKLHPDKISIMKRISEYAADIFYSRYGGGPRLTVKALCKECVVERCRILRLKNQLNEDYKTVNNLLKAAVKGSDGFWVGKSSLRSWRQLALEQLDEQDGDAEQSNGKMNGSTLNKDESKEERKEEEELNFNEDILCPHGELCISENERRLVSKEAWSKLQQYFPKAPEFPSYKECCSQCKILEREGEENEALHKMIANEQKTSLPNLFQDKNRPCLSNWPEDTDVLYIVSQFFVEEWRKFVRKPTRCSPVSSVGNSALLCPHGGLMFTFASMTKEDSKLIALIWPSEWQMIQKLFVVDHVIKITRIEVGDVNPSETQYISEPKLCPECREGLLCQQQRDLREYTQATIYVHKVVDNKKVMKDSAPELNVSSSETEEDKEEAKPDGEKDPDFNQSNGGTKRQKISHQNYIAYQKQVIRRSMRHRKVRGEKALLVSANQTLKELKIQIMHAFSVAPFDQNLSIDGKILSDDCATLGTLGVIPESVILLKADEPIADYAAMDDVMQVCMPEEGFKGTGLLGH
# In short: as §1
# USP5 = target: T4, USP5 (UniProt P45974)
# T4 sequence (whole entry): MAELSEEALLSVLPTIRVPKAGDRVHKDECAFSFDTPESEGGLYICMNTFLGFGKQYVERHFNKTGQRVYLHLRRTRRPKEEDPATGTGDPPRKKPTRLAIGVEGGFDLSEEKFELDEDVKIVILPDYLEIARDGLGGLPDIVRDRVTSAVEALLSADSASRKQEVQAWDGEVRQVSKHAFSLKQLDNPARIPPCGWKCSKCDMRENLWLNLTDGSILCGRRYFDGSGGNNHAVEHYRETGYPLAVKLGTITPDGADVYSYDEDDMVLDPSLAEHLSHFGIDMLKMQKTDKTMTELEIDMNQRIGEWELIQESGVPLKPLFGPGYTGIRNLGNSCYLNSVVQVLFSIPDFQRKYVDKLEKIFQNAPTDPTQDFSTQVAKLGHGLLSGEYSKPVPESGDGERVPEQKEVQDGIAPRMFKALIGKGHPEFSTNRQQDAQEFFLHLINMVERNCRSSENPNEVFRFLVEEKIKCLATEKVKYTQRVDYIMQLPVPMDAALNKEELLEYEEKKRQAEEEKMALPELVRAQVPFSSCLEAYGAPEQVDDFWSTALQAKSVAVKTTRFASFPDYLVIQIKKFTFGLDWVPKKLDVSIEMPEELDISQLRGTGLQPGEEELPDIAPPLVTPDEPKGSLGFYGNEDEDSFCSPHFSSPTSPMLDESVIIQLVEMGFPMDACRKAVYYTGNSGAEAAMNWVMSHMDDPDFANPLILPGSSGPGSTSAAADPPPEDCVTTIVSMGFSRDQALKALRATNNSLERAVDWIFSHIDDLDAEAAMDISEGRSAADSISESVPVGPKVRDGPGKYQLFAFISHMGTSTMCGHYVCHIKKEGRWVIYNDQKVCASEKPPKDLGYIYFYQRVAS
# In short: as §1
# USP54 = USP54 (UniProt Q70EL1)
# In short: as §1
# USP7 = USP7 (UniProt Q93009)
# In short: as §1
# USP8 = target: T5, USP8 (UniProt P40818)
# T5 sequence (whole entry): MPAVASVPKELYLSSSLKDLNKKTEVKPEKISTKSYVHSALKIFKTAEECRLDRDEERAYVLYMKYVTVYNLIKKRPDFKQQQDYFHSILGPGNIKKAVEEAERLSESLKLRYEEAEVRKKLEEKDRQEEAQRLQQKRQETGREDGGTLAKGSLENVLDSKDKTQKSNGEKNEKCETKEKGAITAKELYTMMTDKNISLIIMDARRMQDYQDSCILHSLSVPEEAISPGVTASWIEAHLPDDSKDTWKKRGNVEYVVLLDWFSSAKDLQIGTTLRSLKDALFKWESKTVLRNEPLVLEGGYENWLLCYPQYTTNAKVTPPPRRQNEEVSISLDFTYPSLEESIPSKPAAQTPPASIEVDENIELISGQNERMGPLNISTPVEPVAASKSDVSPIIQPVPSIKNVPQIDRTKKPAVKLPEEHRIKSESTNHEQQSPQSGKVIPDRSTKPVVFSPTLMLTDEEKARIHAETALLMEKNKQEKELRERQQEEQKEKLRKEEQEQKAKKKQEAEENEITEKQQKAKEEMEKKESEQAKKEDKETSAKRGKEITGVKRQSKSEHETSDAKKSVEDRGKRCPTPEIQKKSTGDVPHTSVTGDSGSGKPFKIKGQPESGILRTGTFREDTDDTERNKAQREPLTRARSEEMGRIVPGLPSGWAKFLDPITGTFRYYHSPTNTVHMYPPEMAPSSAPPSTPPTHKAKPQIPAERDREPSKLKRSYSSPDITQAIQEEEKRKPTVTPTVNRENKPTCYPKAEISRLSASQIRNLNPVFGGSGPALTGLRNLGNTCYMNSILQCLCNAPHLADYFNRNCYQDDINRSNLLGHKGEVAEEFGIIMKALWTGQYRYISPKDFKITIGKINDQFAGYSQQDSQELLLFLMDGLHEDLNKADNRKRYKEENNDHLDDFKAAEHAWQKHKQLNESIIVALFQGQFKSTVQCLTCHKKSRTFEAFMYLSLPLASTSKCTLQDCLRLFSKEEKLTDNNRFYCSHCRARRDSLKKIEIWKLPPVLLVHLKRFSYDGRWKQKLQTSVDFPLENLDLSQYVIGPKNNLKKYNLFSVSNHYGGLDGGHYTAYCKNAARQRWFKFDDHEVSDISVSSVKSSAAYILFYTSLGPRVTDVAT
# In short: as §1
# USP9X = USP9X (UniProt Q93008)
# In short: as §1
# UniProt O00487 = target: UniProt O00487
# In short: as §1
# Chain of USP54 (Q70EL1 whole entry): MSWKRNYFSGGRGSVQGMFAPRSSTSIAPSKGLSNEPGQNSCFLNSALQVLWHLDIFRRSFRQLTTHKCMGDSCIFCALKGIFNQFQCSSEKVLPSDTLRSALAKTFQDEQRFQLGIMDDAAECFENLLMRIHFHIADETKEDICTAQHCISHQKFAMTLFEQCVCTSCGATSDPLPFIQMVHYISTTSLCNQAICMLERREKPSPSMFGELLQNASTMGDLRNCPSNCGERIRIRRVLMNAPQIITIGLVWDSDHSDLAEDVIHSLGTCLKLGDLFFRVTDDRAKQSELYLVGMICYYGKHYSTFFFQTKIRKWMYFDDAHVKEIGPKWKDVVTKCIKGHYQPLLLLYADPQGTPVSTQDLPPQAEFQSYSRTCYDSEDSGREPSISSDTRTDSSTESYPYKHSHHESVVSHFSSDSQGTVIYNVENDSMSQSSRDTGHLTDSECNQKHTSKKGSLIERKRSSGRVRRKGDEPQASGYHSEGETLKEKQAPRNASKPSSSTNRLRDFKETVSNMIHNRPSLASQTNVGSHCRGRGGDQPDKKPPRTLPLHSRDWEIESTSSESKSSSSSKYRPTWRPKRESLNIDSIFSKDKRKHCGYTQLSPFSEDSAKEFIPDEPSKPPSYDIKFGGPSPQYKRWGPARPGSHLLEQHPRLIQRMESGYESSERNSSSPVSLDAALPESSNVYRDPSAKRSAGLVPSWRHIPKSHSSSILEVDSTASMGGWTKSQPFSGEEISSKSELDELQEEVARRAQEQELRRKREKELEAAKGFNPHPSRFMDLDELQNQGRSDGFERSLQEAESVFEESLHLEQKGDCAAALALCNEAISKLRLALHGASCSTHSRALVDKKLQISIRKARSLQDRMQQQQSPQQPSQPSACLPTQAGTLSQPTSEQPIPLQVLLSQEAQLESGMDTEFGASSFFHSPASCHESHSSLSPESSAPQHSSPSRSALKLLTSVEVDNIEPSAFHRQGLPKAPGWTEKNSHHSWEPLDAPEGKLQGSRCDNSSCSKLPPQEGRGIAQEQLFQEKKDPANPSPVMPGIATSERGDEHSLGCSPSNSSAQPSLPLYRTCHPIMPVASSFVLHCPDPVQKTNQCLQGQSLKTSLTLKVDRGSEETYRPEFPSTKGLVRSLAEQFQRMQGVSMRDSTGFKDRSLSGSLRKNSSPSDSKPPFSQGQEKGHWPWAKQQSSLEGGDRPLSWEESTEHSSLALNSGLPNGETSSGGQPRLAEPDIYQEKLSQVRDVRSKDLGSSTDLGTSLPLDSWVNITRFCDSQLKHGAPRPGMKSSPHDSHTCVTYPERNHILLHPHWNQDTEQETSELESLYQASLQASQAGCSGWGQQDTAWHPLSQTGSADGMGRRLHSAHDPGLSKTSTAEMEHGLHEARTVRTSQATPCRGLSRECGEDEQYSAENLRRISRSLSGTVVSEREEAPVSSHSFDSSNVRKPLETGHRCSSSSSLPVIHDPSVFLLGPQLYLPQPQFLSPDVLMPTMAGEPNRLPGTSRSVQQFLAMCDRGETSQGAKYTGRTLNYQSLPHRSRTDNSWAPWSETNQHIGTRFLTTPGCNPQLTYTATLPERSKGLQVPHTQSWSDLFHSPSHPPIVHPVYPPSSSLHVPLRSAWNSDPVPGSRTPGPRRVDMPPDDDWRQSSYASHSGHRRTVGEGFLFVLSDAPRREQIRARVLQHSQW
# Chain of USP46 (P62068 whole entry): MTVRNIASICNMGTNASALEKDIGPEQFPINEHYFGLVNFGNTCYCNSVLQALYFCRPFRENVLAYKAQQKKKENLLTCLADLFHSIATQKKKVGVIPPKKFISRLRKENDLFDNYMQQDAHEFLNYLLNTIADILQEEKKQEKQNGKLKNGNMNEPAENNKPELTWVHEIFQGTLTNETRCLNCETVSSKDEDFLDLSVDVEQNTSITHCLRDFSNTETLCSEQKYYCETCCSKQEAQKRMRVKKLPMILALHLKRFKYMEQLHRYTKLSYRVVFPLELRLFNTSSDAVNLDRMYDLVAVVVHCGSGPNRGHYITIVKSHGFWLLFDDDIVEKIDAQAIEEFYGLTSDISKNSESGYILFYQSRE
# Chain of UniProt O00487 (O00487 whole entry): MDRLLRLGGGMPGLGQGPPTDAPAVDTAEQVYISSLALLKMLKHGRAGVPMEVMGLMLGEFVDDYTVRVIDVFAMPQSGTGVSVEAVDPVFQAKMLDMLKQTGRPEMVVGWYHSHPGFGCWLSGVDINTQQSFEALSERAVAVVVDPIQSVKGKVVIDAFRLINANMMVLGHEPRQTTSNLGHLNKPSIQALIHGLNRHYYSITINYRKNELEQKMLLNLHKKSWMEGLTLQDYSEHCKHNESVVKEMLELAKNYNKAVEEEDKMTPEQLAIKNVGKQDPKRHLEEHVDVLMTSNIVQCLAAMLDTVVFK
# Chain of USP9X (Q93008 whole entry): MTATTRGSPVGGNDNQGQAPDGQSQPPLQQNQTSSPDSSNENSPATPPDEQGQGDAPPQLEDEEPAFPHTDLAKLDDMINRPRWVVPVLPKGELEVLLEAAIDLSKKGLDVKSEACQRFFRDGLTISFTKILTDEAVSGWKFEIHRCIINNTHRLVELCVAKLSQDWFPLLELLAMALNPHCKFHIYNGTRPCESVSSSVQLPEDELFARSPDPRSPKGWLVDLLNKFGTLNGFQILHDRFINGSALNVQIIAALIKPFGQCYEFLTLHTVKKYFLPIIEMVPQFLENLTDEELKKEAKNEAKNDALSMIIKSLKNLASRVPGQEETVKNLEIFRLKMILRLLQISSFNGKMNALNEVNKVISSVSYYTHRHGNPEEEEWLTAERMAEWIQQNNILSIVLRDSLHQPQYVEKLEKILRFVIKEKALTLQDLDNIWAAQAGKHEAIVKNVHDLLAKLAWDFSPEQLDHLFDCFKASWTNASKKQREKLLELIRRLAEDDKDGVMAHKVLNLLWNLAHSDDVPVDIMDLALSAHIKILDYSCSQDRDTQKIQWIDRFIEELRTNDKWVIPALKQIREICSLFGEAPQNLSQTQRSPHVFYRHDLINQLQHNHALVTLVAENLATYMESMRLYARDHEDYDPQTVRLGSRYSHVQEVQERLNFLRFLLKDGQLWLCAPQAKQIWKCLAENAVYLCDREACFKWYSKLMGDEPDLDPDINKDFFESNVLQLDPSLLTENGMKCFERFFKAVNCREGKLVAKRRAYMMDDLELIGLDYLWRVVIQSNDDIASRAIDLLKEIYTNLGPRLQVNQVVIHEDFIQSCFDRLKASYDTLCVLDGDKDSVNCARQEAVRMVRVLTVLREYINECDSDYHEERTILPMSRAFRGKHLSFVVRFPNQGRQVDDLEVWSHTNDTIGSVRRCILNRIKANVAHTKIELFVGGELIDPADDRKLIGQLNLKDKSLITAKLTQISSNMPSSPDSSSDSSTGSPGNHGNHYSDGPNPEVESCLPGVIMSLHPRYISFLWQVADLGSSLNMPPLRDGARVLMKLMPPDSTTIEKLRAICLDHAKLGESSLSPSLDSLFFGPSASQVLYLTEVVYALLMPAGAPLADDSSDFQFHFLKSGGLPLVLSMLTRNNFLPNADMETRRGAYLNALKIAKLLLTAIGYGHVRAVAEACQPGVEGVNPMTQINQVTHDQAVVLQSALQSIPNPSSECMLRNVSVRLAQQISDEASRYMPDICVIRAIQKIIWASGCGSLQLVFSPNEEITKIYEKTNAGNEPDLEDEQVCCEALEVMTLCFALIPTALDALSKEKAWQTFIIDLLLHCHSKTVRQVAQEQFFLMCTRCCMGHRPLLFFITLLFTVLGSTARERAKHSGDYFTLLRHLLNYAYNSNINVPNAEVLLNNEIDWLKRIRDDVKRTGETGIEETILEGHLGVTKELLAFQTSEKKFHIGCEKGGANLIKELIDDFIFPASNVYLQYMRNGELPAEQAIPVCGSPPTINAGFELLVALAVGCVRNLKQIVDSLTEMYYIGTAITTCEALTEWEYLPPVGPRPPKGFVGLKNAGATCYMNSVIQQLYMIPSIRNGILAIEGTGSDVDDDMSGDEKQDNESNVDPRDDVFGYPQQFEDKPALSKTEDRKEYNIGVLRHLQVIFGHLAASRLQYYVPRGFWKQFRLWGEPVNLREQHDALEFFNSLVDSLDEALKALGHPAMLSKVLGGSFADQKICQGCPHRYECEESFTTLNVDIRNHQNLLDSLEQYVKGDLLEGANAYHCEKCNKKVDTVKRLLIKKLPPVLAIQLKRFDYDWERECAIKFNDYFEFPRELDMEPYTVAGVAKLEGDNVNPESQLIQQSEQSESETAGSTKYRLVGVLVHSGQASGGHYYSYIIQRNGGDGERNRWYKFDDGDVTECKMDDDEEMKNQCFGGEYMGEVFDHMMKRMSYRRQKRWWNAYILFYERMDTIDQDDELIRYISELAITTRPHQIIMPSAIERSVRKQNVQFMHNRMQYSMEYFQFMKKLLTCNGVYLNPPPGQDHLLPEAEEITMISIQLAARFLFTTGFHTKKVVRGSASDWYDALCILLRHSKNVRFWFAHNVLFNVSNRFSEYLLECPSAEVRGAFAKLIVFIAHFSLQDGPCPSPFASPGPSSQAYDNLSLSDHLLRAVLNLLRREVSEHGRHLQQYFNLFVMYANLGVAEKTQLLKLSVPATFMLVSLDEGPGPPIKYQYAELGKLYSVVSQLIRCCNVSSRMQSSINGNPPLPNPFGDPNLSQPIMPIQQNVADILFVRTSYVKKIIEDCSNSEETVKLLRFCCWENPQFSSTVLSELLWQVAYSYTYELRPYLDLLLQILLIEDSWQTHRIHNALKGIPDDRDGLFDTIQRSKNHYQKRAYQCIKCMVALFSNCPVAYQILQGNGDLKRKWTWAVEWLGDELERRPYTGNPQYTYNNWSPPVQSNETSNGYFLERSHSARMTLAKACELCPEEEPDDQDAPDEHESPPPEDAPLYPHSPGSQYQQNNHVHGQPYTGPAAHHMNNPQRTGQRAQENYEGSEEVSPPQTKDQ
compound,measurement,setting,value
CC1Cc2ccccc2N1C(=O)CCl (stereo not given),log2 ratio of Biotin-Ahx-Ub-VS probe labelling,USP42,-0.0391
same,log2 ratio of Biotin-Ahx-Ub-VS probe labelling,USP46,-0.226
same,log2 ratio of Biotin-Ahx-Ub-VS probe labelling,USP47,-0.675
same,log2 ratio of Biotin-Ahx-Ub-VS probe labelling,USP48,-0.686
same,log2 ratio of Biotin-Ahx-Ub-VS probe labelling,USP5,0.363
same,log2 ratio of Biotin-Ahx-Ub-VS probe labelling,USP54,0.538
same,log2 ratio of Biotin-Ahx-Ub-VS probe labelling,USP7,-1.33 (active)
same,log2 ratio of Biotin-Ahx-Ub-VS probe labelling,USP8,-0.238
same,log2 ratio of Biotin-Ahx-Ub-VS probe labelling,USP9X,-0.267
same,log2 ratio of Biotin-Ahx-Ub-VS probe labelling,UniProt O00487,-0.194
